Experimental data taken from PubChem BioAssay AID1159580 (chemical genetic matrix, 2015).
Several values for one entry are separate records, joined by “and”; a condition that tells them apart may be missing. Equal entries are not always repeated. The whole screen tested about 5,500 compounds, of which about 2,000 (36%) were called active. Another 18% or so got no clear call; they are omitted. The list shows a part of the results. Values without a mark were called inactive. Cut-off read from the data, not from the text of the source: active = normalized growth mostly below about 0.91 (no sharp cut-off); inconclusive = no clear call, values can overlap the other calls; inactive = mostly above about 0.92.

Test: chemical genetic growth profiling, strain panel (AID 1159580);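 note: tested at 20 µM; growth read once vehicle control cultures reached saturation at 30 °C; 1 = growth at the plate median or of vehicle wells; lower values mean less growth of the strain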
Conditions: S. cerevisiae deletion strains, growth OD

## COc1cc2ccc(=O)oc2c2ccoc12
Locus YAL021C, strain ccr4, hits give low values
  normalized growth: 0.941
Locus YAL026C, strain drs2, hits give low values
  normalized growth: 0.859 (active)
Locus YAL030W, strain snc1, hits give low values
  normalized growth: 0.982
Locus YBL061C, strain skt5, hits give low values
  normalized growth: 0.999
Locus YBR009C, strain hhf1, hits give low values
  normalized growth: 0.777 (active)
Locus YBR021W, strain FUR4, hits give low values
  normalized growth: 1.04
Locus YBR023C, strain chs3, hits give low values
  normalized growth: 0.932
Locus YBR171W, strain sec66, hits give low values
  normalized growth: 0.984
Locus YBR229C, strain ROT2, hits give low values
  normalized growth: 0.998
Locus YBR231C, strain swc5, hits give low values
  normalized growth: 0.733 (active)
Locus YBR279W, strain paf1, hits give low values
  normalized growth: 0.99
Locus YCL011C, strain gbp2, hits give low values
  normalized growth: 0.823 (active)
Locus YCL016C, strain dcc1, hits give low values
  normalized growth: 0.828 (active)
Locus YCL029C, strain bik1, hits give low values
  normalized growth: 0.982
Locus YCL069W, strain vba3, hits give low values
  normalized growth: 0.915 (active)
Locus YCR088W, strain abp1, hits give low values
  normalized growth: 1.01
Locus YDL005C, strain med2, hits give low values
  normalized growth: 0.994
Locus YDL035C, strain GPR1, hits give low values
  normalized growth: 0.971
Locus YDL040C, strain nat1, hits give low values
  normalized growth: 1
Locus YDL074C, strain BRE1, hits give low values
  normalized growth: 0.85
Locus YDL101C, strain DUN1, hits give low values
  normalized growth: 0.94
Locus YDL134C, strain PPH21, hits give low values
  normalized growth: 0.964
Locus YDL185W, strain tfp1, hits give low values
  normalized growth: 0.937
Locus YDL192W, strain arf1, hits give low values
  normalized growth: 0.955
Locus YDR001C, strain nth1, hits give low values
  normalized growth: 0.994
Locus YDR069C, strain doa4, hits give low values
  normalized growth: 0.905
Locus YDR101C, strain arx1, hits give low values
  normalized growth: 0.985
Locus YDR137W, strain rgp1, hits give low values
  normalized growth: 1.03
Locus YDR159W, strain sac3, hits give low values
  normalized growth: 0.829 (active)
Locus YDR162C, strain NBP2, hits give low values
  normalized growth: 0.974
Locus YDR195W, strain ref2
  normalized growth: 1.3 [resistant] (active)
Locus YDR297W, strain sur2, hits give low values
  normalized growth: 0.903 (active)
Locus YDR318W, strain mcm21, hits give low values
  normalized growth: 0.965
Locus YDR334W, strain swr1, hits give low values
  normalized growth: 0.772 (active)
Locus YDR335W, strain msn5, hits give low values
  normalized growth: 0.896 (active)
Locus YDR388W, hits give low values
  normalized growth: 1
Locus YDR392W, strain spt3, hits give low values
  normalized growth: 0.665 (active)
Locus YDR502C, strain sam2, hits give low values
  normalized growth: 0.958
Locus YEL003W, strain gim4, hits give low values
  normalized growth: 0.818 (active)
Locus YEL037C, strain rad23, hits give low values
  normalized growth: 0.957
Locus YEL061C, strain CIN8 (second series), hits give low values
  normalized growth: 0.99
Locus YER015W, strain faa2, hits give low values
  normalized growth: 0.92 (active)
Locus YER016W, strain bim1, hits give low values
  normalized growth: 1
Locus YER110C, hits give low values
  normalized growth: 0.975
Locus YER111C, strain swi4, hits give low values
  normalized growth: 1
Locus YER155C, strain BEM2 (second series), hits give low values
  normalized growth: 0.731 (active)
Locus YER155C, strain BEM2, hits give low values
  normalized growth: 1.02
Locus YER167W, strain BCK2, hits give low values
  normalized growth: 1.01
Locus YFR010W, strain ubp6, hits give low values
  normalized growth: 0.915
Locus YGL078C, strain dbp3, hits give low values
  normalized growth: 0.967
Locus YGL086W, strain mad1, hits give low values
  normalized growth: 0.969
Locus YGL167C, strain pmr1, hits give low values
  normalized growth: 0.998
Locus YGL173C, strain kem1, hits give low values
  normalized growth: 0.862 (active)
Locus YGL227W, strain vid30, hits give low values
  normalized growth: 0.999
Locus YGL240W, strain doc1, hits give low values
  normalized growth: 0.692 (active)
Locus YGL248W, strain PDE1, hits give low values
  normalized growth: 0.952
Locus YGL253W, strain hxk2, hits give low values
  normalized growth: 0.892 (active)
Locus YGR078C, strain PAC10, hits give low values
  normalized growth: 0.977
Locus YGR135W, strain pre9, hits give low values
  normalized growth: 0.893 (active)
Locus YGR252W, strain gcn5, hits give low values
  normalized growth: 0.76 (active)
Locus YHR013C, strain ard1, hits give low values
  normalized growth: 0.953
Locus YHR027C, strain rpn1, hits give low values
  normalized growth: 0.881 (active)
Locus YHR030C, strain SLT2, hits give low values
  normalized growth: 1 and 0.986
Locus YHR079C, strain IRE1 (second series), hits give low values
  normalized growth: 0.961
Locus YHR079C, strain IRE1, hits give low values
  normalized growth: 1.02
Locus YHR094C, strain hxt1, hits give low values
  normalized growth: 0.996
Locus YHR129C, strain ARP1, hits give low values
  normalized growth: 1
Locus YHR142W, strain chs7, hits give low values
  normalized growth: 0.838 (active)
Locus YHR200W, strain rpn10, hits give low values
  normalized growth: 0.899 (active)
Locus YIL066C, strain RNR3, hits give low values
  normalized growth: 1
Locus YIL073C, strain SPO22, hits give low values
  normalized growth: 0.957
Locus YIL125W, strain kgd1, hits give low values
  normalized growth: 1.01
Locus YIR030C, strain dcg1, hits give low values
  normalized growth: 0.993
Locus YJL092W, strain hpr5, hits give low values
  normalized growth: 0.973
Locus YJL095W, strain BCK1 (second series), hits give low values
  normalized growth: 0.937
Locus YJL095W, strain BCK1, hits give low values
  normalized growth: 0.906 and 0.992
Locus YJL115W, strain asf1, hits give low values
  normalized growth: 0.883 (active)
Locus YJL129C, strain trk1, hits give low values
  normalized growth: 1.14 [resistant] (active)
Locus YJL134W, strain LCB3, hits give low values
  normalized growth: 1
Locus YJL154C, strain vps35, hits give low values
  normalized growth: 0.996
Locus YJL164C, strain tpk1, hits give low values
  normalized growth: 0.902 (active)
Locus YJL166W, strain qcr8, hits give low values
  normalized growth: 0.826 (active)
Locus YJL168C, strain set2, hits give low values
  normalized growth: 0.983
Locus YJL187C, strain SWE1 (second series), hits give low values
  normalized growth: 0.98
Locus YJR043C, strain POL32, hits give low values
  normalized growth: 0.921
